Assay results reported in PubChem BioAssay AID862 (The Scripps Research Institute Molecular Screening Center, 2007).
Screen size: about 190,000 compounds; about 1,700 (0.89%) were called active.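 The calls were made as follows: active = inhibition above the mean inhibition across all screened compounds plus 3 SD (cut at about 44% in these data); inactive = the rest.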 The list comes from a sample in which actives are over-represented; it also holds similar structures and randomly drawn compounds.

Experiment: IL-6 driven STAT3 reporter inhibitors, primary screen, U3A cells, luciferase, luminescence, MLSCN library (AID 862);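 also: 0% = DMSO only wells and 100% = 100 µM nifuroxazide control wells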
Conditions: IL-6 STAT3-luciferase reporter, at 5.5 µM, hits give high values, host cell line lacks STAT1

SMILES | inhibition
O=C(NCC1COc2ccccc2O1)C1(c2ccccc2)CCCC1 (stereo not drawn) | 9.6% (inactive)
CN(C)CCNC(CC(=O)Nc1ccc(Cl)c(Cl)c1)C(=O)O (stereo not drawn) | 5.8% (inactive)
Cc1cc(CNC(=O)c2cccc([N+](=O)[O-])c2)c2ccccc2n1 | 12.3% (inactive)
O=c1[nH]oc(O)c1-c1ncc(C(F)(F)F)cc1Cl | -6.5% (inactive)
Cc1nc(CNS(=O)(=O)c2ccc(Oc3ccccc3)cc2)cs1 | 54% (active)
CCCCCCn1c(CN2CCCCC2)nc2c1c(=O)n(C)c(=O)n2C | -8.1% (inactive)
CC(C)CNC(=O)CC(NCC(C)C)C(=O)O (stereo not drawn) | 17.2% (inactive)
CCn1c(NC(=O)c2nn(C)cc2Br)nc2ccccc21 | 5.2% (inactive)
Cn1cc([N+](=O)[O-])c(C(=O)Nc2ccc3c(c2)OCCO3)n1 | 51.3% (active)
CC1CCN(c2ccc(C(=O)Nc3nnc(C4CC4)s3)cc2[N+](=O)[O-])CC1 | -3% (inactive)
O=[N+]([O-])c1ccc2oc(-c3cccc(O)c3)nc2c1 | 1.8% (inactive)
CCCCC(O)(CCCC)C(=O)NN(C(=O)CCl)c1ccccc1 | 2.7% (inactive)
CCSc1nnc(NC(=O)Cc2ccccc2OC)s1 | 1.7% (inactive)
COc1ccc(C(=O)/C=C/Nc2ccccn2)cc1 | 97.2% (active)
CCC(=O)Nc1ccc2c(c1)nc(CCN1CCN(C)CC1)n2C | 9.8% (inactive)
OCCNCc1cccc(OCc2ccccc2Cl)c1 | -9.4% (inactive)
O=C(CSc1nc2ccccc2c(=O)n1CCCO)N1CCc2ccccc21 | 12.6% (inactive)
CC(=O)Nc1ccc(C(=O)CSc2nnc(Cc3ccccc3)o2)cc1 | 0.2% (inactive)
COC(=O)c1c(NC(=O)CCCC(=O)O)sc2c1CCCCC2 | 22.2% (inactive)
CC(C)Cn1c(N)c(C(=O)COC(=O)CN2C(=O)C3CC=CCC3C2=O)c(=O)n(C)c1=O (stereo not drawn) | 30.1% (inactive)
O=C(Oc1ccc(-c2nc(-c3ccccn3)no2)cc1)c1ccccc1 | 76.7% (active)
Cc1cc(C2=NNC(=Nc3ccc(S(=O)(=O)N4CCOCC4)cc3)SC2)c(C)n1CC1CCCO1 (stereo not drawn) | -0.3% (inactive)
CCC(=O)NC(=Nc1nc2ccccc2s1)NC(=O)CC | 12.8% (inactive)
Cc1cc(NC(=O)CSc2nc3c(cc2C#N)CCCCC3)no1 | -1.5% (inactive)
CCOc1ccc(-c2nnc(-c3ccco3)o2)cc1 | 77.6% (active)
Cc1cccc(C(=O)OC(C)CN2CCN(C)CC2)c1 (stereo not drawn) | 6.7% (inactive)
CC(=O)c1sc(NC(=O)c2ccc(C)cc2)nc1C | 33.2% (inactive)
Cn1cccc1-c1nc2ccccc2n1C | 16.4% (inactive)
